In PubChem BioAssay (Tox21):
Records with an inconclusive call do not appear. Where a call stands in place of a potency, no number is given. Calls of active or inactive are those of the source. Unless noted, calls come from the whole dose curve; as a rule, active = well fitted curve in the direction sought with a large enough effect in the repeat runs; inconclusive = weak or mixed curves; inactive = no such curve, though single readings can be large; an effect the other way counts as inactive or inconclusive.

Legend:
[1] = qHTS assay to test for compound auto fluorescence at 535 nm (green) in HEK293 cells (AID 720680)
[2] = qHTS assay to test for compound auto fluorescence at 460 nm (blue) in HEK293 cell free culture (AID 720681)
In short: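 Blue fluorescence (Ex 405/Em 460 nm, triamterene-equivalent) was read immediately after pin transfer of compound or DMSO into medium (DMEM, 10% FBS) without cells.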

[3] = qHTS assay to test for compound auto fluorescence at 535 nm (green) in HEK293 cell free culture (AID 720682)
In short: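 Read-out: 485/535 nm fluorescence intensity, calibrated against fluorescein. Medium only (DMEM + 10% FBS, no cells); test compound or DMSO vehicle added by pintool before plate reading.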

[4] = qHTS assay to test for compound auto fluorescence at 590 nm (red) in HEK293 cell free culture (AID 720683)
In short: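 Red-channel autofluorescence of compounds in culture medium (DMEM, 10% FBS), no cells, measured at 540/590 nm. Rose Bengal sodium is the reference fluorophore for equivalence.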

[5] = qHTS assay to test for compound auto fluorescence at 590 nm (red) in HepG2 cell free culture (AID 720684)
In short: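 No cells present: MEM + 10% FBS only. Compound pinned in, red label read (540/590 nm). Activity = fluorescence equivalent to Rose Bengal sodium.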

[6] = qHTS assay to test for compound auto fluorescence at 460 nm (blue) in HepG2 cell free culture (AID 720685)
In short: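 Cell-free plates of MEM plus 10% FBS received 23 nL compound or DMSO vehicle; blue-channel (405/460 nm) intensity scored against triamterene as reference fluorophore.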

[7] = qHTS assay to test for compound auto fluorescence at 535 nm (green) in HepG2 cell free culture (AID 720686)
[8] = qHTS assay to test for compound auto fluorescence at 460 nm (blue) in HepG2 cells (AID 720687)
In short: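 Blue-channel autofluorescence (Ex/Em 405/460 nm, triamterene-equivalent) was measured after 1 hr compound exposure at 37 C, 5% CO2. Cells were HepG2, plated overnight at 37 C in MEM plus 10% FBS.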

[9] = biological target: Glucocorticoid receptor (Homo sapiens) (UniProt P04150); test: qHTS assay to identify small molecule antagonists of the glucocorticoid receptor (GR) signaling pathway (AID 720692; active = well fitted inhibition curve with a large enough effect in the signal ratio in the repeat runs, not every such curve was filed as active; the % refers to the signal ratio; note: potency is the fitted concentration of half-maximal effect)
Sequence of Glucocorticoid receptor (Homo sapiens) (P04150 whole entry, looked up): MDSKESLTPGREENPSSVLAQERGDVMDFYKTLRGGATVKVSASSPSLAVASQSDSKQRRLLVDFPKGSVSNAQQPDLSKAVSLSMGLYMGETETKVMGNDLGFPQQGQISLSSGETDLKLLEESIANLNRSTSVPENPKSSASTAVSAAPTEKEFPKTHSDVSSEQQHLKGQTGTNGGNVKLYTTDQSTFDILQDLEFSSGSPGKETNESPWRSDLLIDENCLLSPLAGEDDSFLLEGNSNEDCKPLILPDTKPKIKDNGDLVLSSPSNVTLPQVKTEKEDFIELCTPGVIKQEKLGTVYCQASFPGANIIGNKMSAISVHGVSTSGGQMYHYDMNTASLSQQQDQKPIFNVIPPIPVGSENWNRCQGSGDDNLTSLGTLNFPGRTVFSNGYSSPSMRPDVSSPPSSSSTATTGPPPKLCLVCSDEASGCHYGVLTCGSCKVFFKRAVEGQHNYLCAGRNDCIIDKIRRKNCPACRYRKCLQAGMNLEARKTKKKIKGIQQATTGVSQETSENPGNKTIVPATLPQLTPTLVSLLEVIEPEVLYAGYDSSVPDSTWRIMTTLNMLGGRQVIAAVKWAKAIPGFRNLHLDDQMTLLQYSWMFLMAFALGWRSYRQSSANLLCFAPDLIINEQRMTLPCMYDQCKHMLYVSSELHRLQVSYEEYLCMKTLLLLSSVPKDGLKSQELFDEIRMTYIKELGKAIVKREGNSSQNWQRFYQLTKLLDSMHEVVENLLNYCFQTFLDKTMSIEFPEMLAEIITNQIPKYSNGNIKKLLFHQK
In short: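 In a 1536-well cell format, compounds were added 4 h after seeding GR-bla HeLa cells, together with dexamethasone at 5 nM final; reporter activity was measured by FRET-substrate fluorescence following 18 h at 37 C.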

[10] = qHTS assay to identify small molecule antagonists of the glucocorticoid receptor (GR) signaling pathway - cell viability counter screen (AID 720693); note: nearly all actives have a fitted effect of over 55% in size; note: potency is the fitted concentration of half-maximal effect
[11] = qHTS assay for identifying genotoxic compounds that show differential cytotoxicity against isogenic chicken DT40 cell lines with known DNA damage response pathways - Rev3 mutant cell line (AID 743014); note: nearly all actives have a fitted effect of over 55% in size; note: potency is the fitted concentration of half-maximal effect
[12] = qHTS assay for identifying genotoxic compounds that show differential cytotoxicity against isogenic chicken DT40 cell lines with known DNA damage response pathways - Rad54/Ku70 mutant cell line (AID 743015); note: nearly all actives have a fitted effect of over 60% in size; note: potency is the fitted concentration of half-maximal effect
[13] = qHTS assay to identify small molecule antagonists of the androgen receptor (AR) signaling pathway using the MDA cell line - cell viability counter screen (AID 743041; note: nearly all actives have a fitted effect of over 45% in size; note: potency is the fitted concentration of half-maximal effect)
In short: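 Using the breast carcinoma line MDA-kb2 AR-luc, test chemicals were co-incubated with R1881 for 16 h; CellTiter-Fluor reagent, added at 15.5 h, provided a fluorescence measure of live cells.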

[14] = qHTS assay for identifying genotoxic compounds that show differential cytotoxicity against isogenic chicken DT40 cell lines with known DNA damage response pathways - wild type cell line (AID 743012); note: nearly all actives have a fitted effect of over 60% in size; note: potency is the fitted concentration of half-maximal effect
In short: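 Viability of DNA repair-proficient chicken DT40 cells was assessed by CellTiter-Glo luminescence following 40 h compound exposure at 37 C/5% CO2.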

[15] = biological target: Glucocorticoid receptor (Homo sapiens) (UniProt P04150); test: qHTS assay to identify small molecule agonists of the glucocorticoid receptor (GR) signaling pathway (AID 720691; active = well fitted activation curve with a large enough effect in the signal ratio in the repeat runs, not every such curve was filed as active; the % refers to the signal ratio); details: GR-bla HeLa, beta-lactamase reporter ratio, 18 h; activation: at 62.4 µM (top of the series)
In short: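 Compounds in DMSO, alongside positive controls, were added to GR-bla HeLa reporter cells and incubated 18 h at 37 C; GRE-driven beta-lactamase was detected by fluorescence after 2 h with FRET substrate at room temperature.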

[16] = qHTS assay to identify small molecule antagonists of the androgen receptor (AR) signaling pathway - cell viability counter screen (AID 743033; note: nearly all actives have a fitted effect of over 45% in size; note: potency is the fitted concentration of half-maximal effect)
[17] = biological target: Androgen receptor (Homo sapiens) (UniProt P10275); test: qHTS assay to identify small molecule agonists of the androgen receptor (AR) signaling pathway using the MDA cell line (AID 743040; note: nearly all actives have a fitted effect of over 20% in size; note: potency is the fitted concentration of half-maximal effect)
Sequence of Androgen receptor (Homo sapiens) (P10275 whole entry, looked up): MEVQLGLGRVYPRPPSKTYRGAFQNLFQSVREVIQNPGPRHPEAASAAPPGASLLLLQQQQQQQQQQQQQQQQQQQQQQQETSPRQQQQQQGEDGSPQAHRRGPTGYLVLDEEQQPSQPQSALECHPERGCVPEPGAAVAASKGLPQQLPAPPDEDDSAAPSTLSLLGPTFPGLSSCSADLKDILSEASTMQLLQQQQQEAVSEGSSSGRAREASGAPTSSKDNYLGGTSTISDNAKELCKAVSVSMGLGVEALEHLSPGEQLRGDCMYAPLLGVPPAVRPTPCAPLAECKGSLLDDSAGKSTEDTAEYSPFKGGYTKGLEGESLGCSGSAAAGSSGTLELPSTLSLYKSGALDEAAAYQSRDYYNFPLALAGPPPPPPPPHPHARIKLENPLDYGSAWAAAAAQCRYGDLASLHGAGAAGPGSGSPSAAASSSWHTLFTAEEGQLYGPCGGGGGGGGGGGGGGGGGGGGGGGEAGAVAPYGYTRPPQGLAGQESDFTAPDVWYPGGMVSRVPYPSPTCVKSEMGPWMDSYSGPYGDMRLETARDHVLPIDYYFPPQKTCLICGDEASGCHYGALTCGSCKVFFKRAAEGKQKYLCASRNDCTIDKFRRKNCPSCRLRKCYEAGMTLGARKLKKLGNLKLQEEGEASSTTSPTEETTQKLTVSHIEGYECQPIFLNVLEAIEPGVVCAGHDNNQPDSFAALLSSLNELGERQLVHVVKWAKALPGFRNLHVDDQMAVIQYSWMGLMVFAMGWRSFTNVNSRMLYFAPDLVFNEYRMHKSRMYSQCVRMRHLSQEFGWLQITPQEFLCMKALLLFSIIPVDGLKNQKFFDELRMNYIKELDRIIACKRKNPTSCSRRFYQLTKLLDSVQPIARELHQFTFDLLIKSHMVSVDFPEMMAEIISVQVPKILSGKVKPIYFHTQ
In short: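 Stable MMTV-luciferase reporter in MDA-kb2 cells; note the promoter carries GR as well as AR response elements. 16 h compound treatment, 37C, 0% CO2; ONE-Glo luminescence endpoint.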

[18] = biological target: Androgen receptor (Homo sapiens) (UniProt P10275); test: qHTS assay to identify small molecule antagonists of the androgen receptor (AR) signaling pathway using the MDA cell line (AID 743042; note: nearly all actives have a fitted effect of over 55% in size; note: potency is the fitted concentration of half-maximal effect)
In short: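 Antagonist mode: compounds plus R1881 agonist added to MDA-kb2 AR-luc cells, incubated 16 h at 37C. Luciferase reporter luminescence quantified, with multiplexed CellTiter-Fluor readout for cell viability.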

[19] = biological target: Androgen receptor (Homo sapiens) (UniProt P10275); test: qHTS assay to identify small molecule agonists of the androgen receptor (AR) signaling pathway (AID 743036; active = well fitted activation curve with a large enough effect in the signal ratio in the repeat runs, with a control signal flat, not every such curve was filed as active; the % refers to the signal ratio; note: potency is the fitted concentration of half-maximal effect)
In short: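 HEK293 cells stably carrying a UAS-driven beta-lactamase reporter (GeneBLAzer AR-UAS-bla-GripTite) were plated at 2,000 cells/well, rested 4 h at 37C, then exposed to compounds in DMSO for 16 h. LiveBLAzer B/G FRET substrate was added for 2 h at room temperature; fluorescence read.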

[20] = biological target: Androgen receptor (Homo sapiens) (UniProt P10275); test: qHTS assay to identify small molecule antagonists of the androgen receptor (AR) signaling pathway (AID 743035; active = well fitted inhibition curve with a large enough effect in the signal ratio in the repeat runs, not every such curve was filed as active; the % refers to the signal ratio; note: potency is the fitted concentration of half-maximal effect)
In short: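 Reporter HEK293 cells were exposed to compounds and R1881 overnight (16 h, 37C); beta-lactamase activity was then quantified by FRET fluorescence.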

SMILES	Potency [1]	Potency [2]	Potency [3]	Potency [4]	Potency [5]	outcome [6]	Potency [7]	outcome [8]	Potency [9]	Potency [10]	Potency [11]	Potency [12]	Potency [13]	Potency [14]	Potency [15]	Potency [16]	Potency [17]	Potency [18]	Potency [19]	Potency [20]
C[N+]1(C)[C@@H]2CC(OC(=O)C(O)(c3cccs3)c3cccs3)C[C@H]1[C@@H]1O[C@@H]12 (stereo partly drawn)	inactive	inactive	inactive	inactive	inactive	inactive	inactive	inactive	inactive	inactive	inactive	inactive	inactive	–	–	–	–	–	–	–
CC(=C\c1ccccc1)/C=C1/SC(=S)N(CC(=O)O)C1=O	inactive	inactive	inactive	inactive	inactive	inactive	inactive	inactive	–	inactive	inactive	inactive	–	inactive	–	–	–	–	–	–
C=CCNC1=C2C[C@@H](C)C[C@H](OC)[C@H](O)[C@@H](C)/C=C(\C)[C@H](OC(N)=O)[C@@H](OC)/C=C\C=C(/C)C(=O)NC(=CC1=O)C2=O	inactive	inactive	inactive	inactive	inactive	inactive	inactive	inactive	–	–	0.473 µM (active)	0.376 µM (active)	–	0.335 µM (active)	inactive	–	–	–	–	–
N#CC(c1ccc(Cl)cc1)c1c(Cl)cc(-n2ncc(=O)[nH]c2=O)cc1Cl (stereo not drawn)	inactive	inactive	inactive	inactive	inactive	inactive	inactive	inactive	23.9 µM (active)	inactive	–	29.8 µM (active)	inactive	29.8 µM (active)	–	inactive	inactive	inactive	–	–
O=C(Nc1ccc(O)cc1)c1ccccc1O	inactive	inactive	inactive	inactive	inactive	inactive	inactive	inactive	–	inactive	–	–	inactive	–	inactive	inactive	inactive	inactive	–	–
Clc1ccc(COC(Cn2ccnc2)c2ccc(Cl)cc2Cl)c(Cl)c1 (stereo not drawn)	inactive	inactive	inactive	inactive	inactive	inactive	inactive	inactive	inactive	inactive	11.4 µM (active)	10.1 µM (active)	inactive	10.1 µM (active)	–	inactive	inactive	inactive	–	–
COC(=O)C1=C(C#N)NC(C)=C(C(=O)OC(C)C)C1c1cccc([N+](=O)[O-])c1 (stereo not drawn)	inactive	inactive	inactive	inactive	inactive	inactive	inactive	inactive	19 µM (active)	inactive	23.7 µM (active)	18.8 µM (active)	inactive	13.3 µM (active)	–	inactive	–	–	–	–
C=C1CC[C@H](O)CC1=C/C=C1\CCC[C@]2(C)[C@@H]([C@H](C)CCCC(C)(C)O)CC[C@@H]12	inactive	inactive	inactive	inactive	inactive	inactive	inactive	inactive	–	10.7 µM (active)	6.68 µM (active)	5.96 µM (active)	inactive	5.96 µM (active)	–	inactive	inactive	26.6 µM (active)	inactive	–
O=C(NOC[C@H](O)CO)c1ccc(F)c(F)c1Nc1ccc(I)cc1F	inactive	inactive	inactive	inactive	inactive	inactive	inactive	inactive	–	inactive	inactive	inactive	inactive	inactive	–	inactive	inactive	–	–	–
CC(CN(C)C)CN1c2ccccc2S(=O)(=O)c2ccccc21 (stereo not drawn)	inactive	inactive	inactive	inactive	inactive	inactive	inactive	inactive	–	inactive	inactive	inactive	inactive	inactive	–	inactive	inactive	inactive	inactive	inactive
CCCCOC(=O)C(=O)Nc1cccc(-c2nn[nH]n2)c1	inactive	inactive	inactive	inactive	inactive	inactive	inactive	inactive	–	inactive	inactive	inactive	inactive	inactive	–	inactive	inactive	inactive	inactive	inactive
CCC(=O)c1ccc2c(c1)N(CCCN1CCN(CCO)CC1)c1ccccc1S2	inactive	inactive	inactive	inactive	inactive	inactive	inactive	inactive	–	inactive	2.66 µM (active)	4.22 µM (active)	–	2.66 µM (active)	–	–	–	–	–	–
CCCCCCC(=O)O[C@H]1CC[C@H]2[C@@H]3CCc4cc(O)ccc4[C@H]3CC[C@]12C	inactive	inactive	inactive	inactive	inactive	inactive	inactive	inactive	7.56 µM (active)	inactive	inactive	inactive	inactive	inactive	–	inactive	–	–	–	–
CO[C@@H]1[C@@H](O[C@@H]2O[C@H](C)[C@@H](O[C@H]3C[C@@](C)(O)[C@@H](OC(=O)CC(C)C)[C@H](C)O3)[C@H](N(C)C)[C@H]2O)[C@@H](CC=O)C[C@@H](C)C(=O)/C=C/C2OC2C[C@@H](C)OC(=O)C[C@H]1OC(C)=O (stereo partly drawn)	inactive	inactive	inactive	inactive	inactive	inactive	inactive	inactive	–	inactive	5.31 µM (active)	5.31 µM (active)	–	3.35 µM (active)	–	inactive	inactive	–	–	–
COC(=O)[C@H]1[C@H]2C[C@@H]3c4[nH]c5cc(OC)ccc5c4CCN3C[C@H]2C[C@@H](OC(=O)/C=C/c2cc(OC)c(OC)c(OC)c2)[C@@H]1OC	inactive	inactive	inactive	inactive	inactive	inactive	inactive	inactive	–	inactive	–	–	inactive	–	inactive	inactive	inactive	inactive	–	–
S=C=Nc1ccc(N=C=S)cc1	inactive	inactive	inactive	inactive	inactive	inactive	inactive	inactive	–	inactive	inactive	inactive	–	inactive	–	inactive	–	–	–	–
CC(CCc1ccc(O)cc1)NCC(O)c1ccc(O)cc1 (stereo not drawn)	inactive	inactive	inactive	inactive	inactive	inactive	inactive	inactive	–	inactive	inactive	inactive	inactive	inactive	–	inactive	inactive	inactive	inactive	inactive
CC(C)N=c1cc2n(-c3ccc(Cl)cc3)c3ccccc3nc-2cc1Nc1ccc(Cl)cc1	inactive	inactive	inactive	inactive	inactive	inactive	inactive	inactive	–	–	11.4 µM (active)	12.7 µM (active)	–	–	inactive	inactive	–	–	–	–
CN=C1C=CC(=C(c2ccc(N(C)C)cc2)c2ccc(N(C)C)cc2)C=C1	inactive	inactive	inactive	inactive	inactive	inactive	inactive	inactive	–	7.56 µM (active)	1.06 µM (active)	0.75 µM (active)	7.5 µM (active)	0.531 µM (active)	–	0.535 µM (active)	inactive	3.76 µM (active)	–	–
CCCCCCOc1ccc(C(=N)N(CCCC)CCCC)c2ccccc12	inactive	inactive	inactive	inactive	inactive	inactive	inactive	inactive	–	13.4 µM (active)	5.31 µM (active)	5.96 µM (active)	18.8 µM (active)	3.76 µM (active)	–	15.1 µM (active)	inactive	16.8 µM (active)	–	–
CC[C@@H](C(=O)O)[C@@H]1O[C@@H]([C@@H](C)[C@H](O)[C@H](C)C(=O)[C@H](CC)[C@H]2O[C@]3(C=C[C@@H](O)[C@]4(CC[C@@](C)([C@H]5CC[C@](O)(CC)[C@H](C)O5)O4)O3)[C@H](C)C[C@@H]2C)[C@@H](C)C[C@@H]1C	inactive	inactive	inactive	inactive	inactive	inactive	inactive	inactive	–	–	0.168 µM (active)	0.237 µM (active)	–	0.237 µM (active)	inactive	–	–	–	–	–
CC(C)CCCC(C)NC(C)C (stereo not drawn)	inactive	inactive	inactive	inactive	inactive	inactive	inactive	inactive	–	inactive	inactive	inactive	inactive	inactive	–	inactive	inactive	inactive	inactive	–
CCCC1([C@H](O)C/C=C/[C@H]2[C@H](O)CC(=O)[C@@H]2CCCCCCC(=O)OC)CCC1	inactive	inactive	inactive	inactive	inactive	inactive	inactive	inactive	–	–	23.7 µM (active)	13.3 µM (active)	–	11.9 µM (active)	inactive	16.9 µM (active)	inactive	inactive	–	–
CCN(CC)c1ccc(C(=C2C=CC(=[N+](CC)CC)C=C2)c2ccccc2)cc1	inactive	inactive	inactive	inactive	inactive	inactive	inactive	inactive	–	1.51 µM (active)	0.106 µM (active)	0.106 µM (active)	2.66 µM (active)	0.0944 µM (active)	–	2.39 µM (active)	inactive	0.473 µM (active)	–	–
C#C[C@]1(O)CC[C@H]2[C@@H]3CCC4=C/C(=N/O)CC[C@@H]4[C@H]3CC[C@@]21CC	inactive	inactive	inactive	inactive	inactive	inactive	inactive	inactive	–	inactive	23.7 µM (active)	21.1 µM (active)	–	16.8 µM (active)	–	inactive	0.0335 µM (active)	–	4.25 µM (active)	26.8 µM (active)
